High-throughput results (PubChem)
NOMO-1 viab = NOMO-1 AML cell viability reduction, primary screen, STK33 inhibitor project, CellTiter-Glo luminescence; NOMO-1 AML viability, 72 h; inhibition, % (test concentration not listed); 37,000 compounds, 7.5% hits; in the data active = inhibition above about 80%; inconclusive = no clear call, values can overlap the other calls
PD-1 reverse act = activators reversing PD-1 mediated T-cell inhibition, primary screen, luminescence, primary human CD4 T cells, PD-L1 beads; CellTiter-Glo 96 h; activation, % (concentration not given with the values); 29,000 tested, under 10 active; AID 2316, 2010; call rule not given here;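 also: 0% = median vehicle wells and 100% = positive control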
STK33 kin inh = STK33 kinase inhibitors, primary screen, biochemical, luminescence, ADP-Glo, MBP substrate. AID 2322, 2010. Serine/threonine-protein kinase 33 (Homo sapiens), Q9BYT3. inhibition, % at 12.5 µM. 27,000 compounds, 0.44% hits; in the data active = inhibition above about 20%; inconclusive = no clear call, values can overlap the other calls
Target sequence (Q9BYT3 whole entry, looked up): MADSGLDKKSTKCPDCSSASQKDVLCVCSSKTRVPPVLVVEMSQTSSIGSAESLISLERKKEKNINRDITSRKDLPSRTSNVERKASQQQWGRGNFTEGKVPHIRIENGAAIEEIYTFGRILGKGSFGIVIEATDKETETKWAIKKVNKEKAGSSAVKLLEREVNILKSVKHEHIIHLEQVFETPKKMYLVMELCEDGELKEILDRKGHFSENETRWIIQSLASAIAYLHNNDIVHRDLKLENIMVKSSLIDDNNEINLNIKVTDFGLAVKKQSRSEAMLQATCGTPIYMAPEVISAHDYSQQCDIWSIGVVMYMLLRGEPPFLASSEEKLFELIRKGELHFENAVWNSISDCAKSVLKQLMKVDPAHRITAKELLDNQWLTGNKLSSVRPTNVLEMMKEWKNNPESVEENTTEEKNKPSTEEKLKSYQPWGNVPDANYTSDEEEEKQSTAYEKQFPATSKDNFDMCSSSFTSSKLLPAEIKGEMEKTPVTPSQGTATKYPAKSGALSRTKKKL
The depositor's hits bear a star. This is one part of a sample in which hits are shown more often than they occur.

Screening C[C@H](CO)N1C[C@H](C)[C@H](CN(C)Cc2ccc(C(F)(F)F)cc2)Oc2c(NC(=O)Nc3ccc(C(F)(F)F)cc3)cccc2C1=O returned NOMO-1 viab 109.6* and PD-1 reverse act -4.8.
Screening N=c1ncn(CC(O)CO)c2nc(Br)[nH]c12 (stereo not given) returned NOMO-1 viab -5.3 and PD-1 reverse act 0.4.
`O=C(COc1ccccc1[N+](=O)[O-])Nc1ccccc1N1CCN(C(=O)c2ccccc2)CC1` gave NOMO-1 viab 31.2 and STK33 kin inh 6.0.
For Cc1ccc(-c2nc3cc(Cl)ccc3o2)cc1NC(=O)COc1ccc(Br)cc1 the results were NOMO-1 viab 35.9, PD-1 reverse act -0.7 and STK33 kin inh 6.1.
For COc1cccc(-c2cc(C(F)(F)F)n3nc(C(=O)Nc4cc(C)nn4-c4ccccc4)cc3n2)c1 the results were NOMO-1 viab 28.9, PD-1 reverse act -0.9 and STK33 kin inh 0.6.
O=C(O)CCNC(=O)Nc1ccccc1 was read as NOMO-1 viab 8.7 and PD-1 reverse act 0.2.
`C[C@H]1CN([C@@H](C)CO)C(=O)Cc2cc(NS(=O)(=O)c3ccccc3)ccc2O[C@H]1CN(C)Cc1ccc(Cl)c(Cl)c1` gave NOMO-1 viab 100.2*, PD-1 reverse act 0.2 and STK33 kin inh 5.9.
Screening O=C(CSc1nc2ccc([N+](=O)[O-])cc2[nH]1)Nc1ccc2c(c1)OCCO2 returned NOMO-1 viab 24.6, PD-1 reverse act 1.7 and STK33 kin inh 3.3.
For CC(=O)n1c(O)c(/C=C2/C=c3ccc(C)cc3=NC2=O)sc1=N the results were NOMO-1 viab -18.6 and PD-1 reverse act 1.2.
`C[C@H]1CN([C@@H](C)CO)C(=O)c2cccc(NC(=O)c3nc4ccccc4s3)c2O[C@H]1CN(C)C(=O)Nc1ccc(C(F)(F)F)cc1` gave NOMO-1 viab 109.5* and PD-1 reverse act -4.8.
Screening O=c1cc(-c2ccccc2)n(-c2ccccc2)cn1 returned NOMO-1 viab 100.6*, PD-1 reverse act -5.4 and STK33 kin inh -5.3.
C[C@H]1CN([C@@H](C)CO)C(=O)c2cc(NC(=O)Nc3cccc4ccccc34)ccc2O[C@H]1CN(C)Cc1ccc2c(c1)OCO2 was read as NOMO-1 viab 97.2*, PD-1 reverse act -0.1 and STK33 kin inh -0.8.
For Cc1nc(NCCN2CCOCC2)c2sc3nc4c(cc3c2n1)COC(C)(C)C4 the results were NOMO-1 viab 7.9 and PD-1 reverse act 1.8.
`C[C@H](CO)N1C[C@H](C)[C@H](CN(C)C(=O)Nc2ccc(F)cc2)Oc2c(NC(=O)Nc3cccc4ccccc34)cccc2C1=O` gave NOMO-1 viab 123.8* and PD-1 reverse act -10.2.
C[C@@H]1CCCCO[C@@H](CN(C)Cc2ccc3c(c2)OCO3)[C@@H](C)CN([C@H](C)CO)C(=O)c2cc(NC(=O)Nc3ccc(C(F)(F)F)cc3)ccc2O1 was read as NOMO-1 viab 112.9*, PD-1 reverse act -1.8 and STK33 kin inh 3.4.
Screening CC(C)Oc1ccc(NC(=O)CCN2C(=O)c3ccccc3C2=O)cc1 returned NOMO-1 viab 31.5, PD-1 reverse act 1.5 and STK33 kin inh -3.2.
`C[C@H]1CN([C@@H](C)CO)C(=O)c2cccc(NC(=O)Nc3ccc(C(F)(F)F)cc3)c2O[C@@H]1CN(C)Cc1ccc(C(=O)O)cc1` gave NOMO-1 viab -9.3.
Screening N#CC(=C(/N)Sc1ccccc1N)/C(C#N)=C(\N)Sc1ccccc1N returned NOMO-1 viab 93.5* and STK33 kin inh 4.8.
Screening COC(=O)c1ccccc1NC(=O)c1nc2ncccn2n1 returned NOMO-1 viab 26.4, PD-1 reverse act 1.0 and STK33 kin inh -4.2.
`C[C@H](CO)N1C[C@H](C)[C@@H](CN(C)S(=O)(=O)c2ccccc2)Oc2ccc(NC(=O)Nc3ccc(C(F)(F)F)cc3)cc2C1=O` gave NOMO-1 viab 68.6, PD-1 reverse act -2.4 and STK33 kin inh -2.5.
Screening C[C@H](CO)N1C[C@H](C)[C@H](CN(C)Cc2ccc(Cl)c(Cl)c2)Oc2ccc(NS(=O)(=O)c3ccc(F)cc3)cc2CC1=O returned NOMO-1 viab 107.3*, PD-1 reverse act -0.4 and STK33 kin inh 11.3.
`C[C@@H]1CN([C@H](C)CO)C(=O)Cc2cc(NC(=O)Nc3ccc(C(F)(F)F)cc3)ccc2O[C@H]1CN(C)S(=O)(=O)c1cccs1` gave NOMO-1 viab 12.4, PD-1 reverse act 2.9 and STK33 kin inh 3.8.
COC(=O)NC(Nc1ccccc1C(F)(F)F)C(=O)c1ccccc1 (stereo not given) was read as NOMO-1 viab 25.3 and PD-1 reverse act 0.1.
For C[C@H](CO)N1C[C@H](C)[C@@H](CN(C)Cc2ccccc2)Oc2c(NC(=O)Nc3ccc(C(F)(F)F)cc3)cccc2C1=O the results were NOMO-1 viab 115.2* and PD-1 reverse act -7.1.
For CCn1c(SCC(=O)N2c3ccccc3CCc3ccccc32)nnc1-c1ccco1 the results were NOMO-1 viab 2.2, PD-1 reverse act -1.7 and STK33 kin inh 2.2.
